Data as given in PubChem BioAssay (Tox21).
Results filed as inconclusive are left out. Calls of active or inactive are those of the source. The call rests on the fitted dose curve.

molecular target: Peroxisome proliferator-activated receptor delta (Homo sapiens) (UniProt Q03181); assay: qHTS assay to identify small molecule agonists of the peroxisome proliferator-activated receptor delta (PPARd) signaling pathway (AID 743212); conditions: HEK293H PPARd-UAS-bla, beta-lactamase FRET ratio, 17 h; series mostly up to 62.6 µM
Sequence (Q03181 whole entry, looked up): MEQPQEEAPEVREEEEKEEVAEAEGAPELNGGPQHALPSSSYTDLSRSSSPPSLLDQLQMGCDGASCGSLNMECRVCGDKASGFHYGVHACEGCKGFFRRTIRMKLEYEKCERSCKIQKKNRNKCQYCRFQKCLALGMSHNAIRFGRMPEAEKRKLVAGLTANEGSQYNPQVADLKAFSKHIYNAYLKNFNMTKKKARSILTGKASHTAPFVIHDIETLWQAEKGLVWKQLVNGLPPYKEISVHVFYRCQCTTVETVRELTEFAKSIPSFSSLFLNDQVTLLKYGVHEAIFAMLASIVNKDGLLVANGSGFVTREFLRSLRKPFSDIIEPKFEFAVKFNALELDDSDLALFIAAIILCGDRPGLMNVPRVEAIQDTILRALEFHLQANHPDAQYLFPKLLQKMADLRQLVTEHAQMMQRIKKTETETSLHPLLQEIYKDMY
Source text: U.S. Tox21 Program National Center for Advancing Translational Sciences [NCATS] NIH Chemical Genomics Center [NCGC] U.S. Environmental Protection Agency [EPA] National Institutes of Environmental Health Sciences [NIEHS] National Toxicology Program [NTP] U.S. Food and Drug Administration [FDA] Tox21 Assay Overview: The peroxisome proliferator-activated receptors (PPARs) are lipid-activated transcription factors of the nuclear receptor superfamily with three distinct subtypes namely PPAR alpha, PPAR delta (PPARd) and PPAR gamma. All these subtypes heterodimerizes with Retinoid X receptor (RXR) and have different physiological functions. […] To identify the compounds that activate PPAR-delta signaling, GeneBLAzer PPAR delta UAS-bla HEK293H cell line (Invitrogen, Carlsbad, CA, USA) containing a beta-lactamase reporter gene under the control of an Upstream Activator Sequence (UAS) was used to screen the Tox21 compound library.
Tox21 Assay Protocol Summary: PPARd-bla cells were dispensed at 3000 cells/6uL/well in 1536-well black wall/clear bottom plates using a Multidrop Combi (Thermo Fisher Scientific, Waltham, MA) dispenser. After the assay plates were incubated at 37 C and 5% CO2 for 5 h, 23 nL of compounds dissolved in DMSO, positive controls or DMSO only was transferred to the assay plate by a Pintool station (Kalypsys, San Diego, CA). The assay plates were incubated at 37C for 17 h. After 1 uL of LiveBLAzerTM B/G FRET substrate was added using a Bioraptr Flying Reagent Dispenser (FRD) workstation (Beckman Coulter, Indianapolis, IN, USA), the plates were incubated at room temperature for 2 h, and fluorescence intensity was measured by an Envision plate reader (PerkinElmer, Shelton, CT).

**Q.** ClCc1cccc(Cl)c1 was tested. Which outcome did it give?
**A.** inactive

**Q.** Which outcome does the source give for O=C(CBr)OCc1ccccc1 here?
**A.** inactive

**Q.** For COP(=S)(OC)Oc1ccc([N+](=O)[O-])cc1Cl, which outcome is on record?
**A.** inactive

**Q.** CCCN(CCC)c1c([N+](=O)[O-])cc(S(C)(=O)=O)cc1[N+](=O)[O-] was tested. Which outcome did it give?
**A.** inactive

**Q.** Cc1ccccc1CCl was tested. Which outcome did it give?
**A.** inactive

**Q.** Which outcome does the source give for Clc1cccc2ccccc12 here?
**A.** inactive

**Q.** CC1(C)CCC(Cc2ccc(Cl)cc2)C1(O)Cn1cncn1 (stereo not given) was tested. Which outcome did it give?
**A.** inactive

**Q.** For CCCN(CC1CC1)c1c([N+](=O)[O-])cc(C(F)(F)F)cc1[N+](=O)[O-], which outcome is on record?
**A.** inactive

**Q.** c1ccc(CN2CCNCC2)cc1 was tested. Which outcome did it give?
**A.** inactive

**Q.** How did the outcome turn out when ClC=C(Cl)Cl was run?
**A.** inactive

**Q.** With [O-][Cl+]O as the compound, how does the outcome read?
**A.** inactive

**Q.** For O=S(=O)(Cl)c1ccccc1, which outcome is on record?
**A.** inactive

**Q.** How did the outcome turn out when O=C(CBr)Nc1ccc(Cl)cc1C(=O)c1ccccc1F was run?
**A.** inactive

**Q.** How did the outcome turn out when Oc1ccc(Cl)c(Cl)c1Cl was run?
**A.** inactive

**Q.** How did the outcome turn out when CCC(Br)(CC)C(=O)NC(N)=O was run?
**A.** inactive

**Q.** With Nc1ccc([N+](=O)[O-])cc1[N+](=O)[O-] as the compound, how does the outcome read?
**A.** inactive

**Q.** With CC(=O)c1cc2c(cc1C)C(C)(C)C(C)CC2(C)C (stereo not given) as the compound, how does the outcome read?
**A.** inactive

**Q.** For CC[C@H]1C[C@H]2[C@@H]3CCC4=CC(=O)CC[C@@H]4[C@H]3CC[C@]2(C)[C@H]1O, which outcome is on record?
**A.** inactive

**Q.** NC(=O)CI was tested. Which outcome did it give?
**A.** inactive

**Q.** With C=CCC1([C@H](C)CCC)C(=O)NC(=O)NC1=O as the compound, how does the outcome read?
**A.** inactive

**Q.** For O=C(O)C(F)(F)C(F)(F)C(F)(F)C(F)(F)C(F)(F)C(F)(F)C(F)(F)C(F)(F)C(F)(F)F, which outcome is on record?
**A.** inactive

**Q.** For O=S1(=O)OC(c2cc(Br)c(O)c(Br)c2)(c2cc(Br)c(O)c(Br)c2)c2ccccc21, which outcome is on record?
**A.** inactive

**Q.** Which outcome does the source give for c1ccc(C2CC2)c(OCC2=NCCN2)c1 here?
**A.** inactive

**Q.** For N#C/C(N)=C(/N)C#N, which outcome is on record?
**A.** inactive

**Q.** With O=[N+]([O-])c1ccccc1CCl as the compound, how does the outcome read?
**A.** inactive

**Q.** With CCCCCCCCOC(=O)c1ccc(C(=O)OCCCCCCCC)c(C(=O)OCCCCCCCC)c1 as the compound, how does the outcome read?
**A.** inactive

**Q.** With CC(Cl)C(C)Cl (stereo not given) as the compound, how does the outcome read?
**A.** inactive

**Q.** CC(C)(Cl)[N+](=O)[O-] was tested. Which outcome did it give?
**A.** inactive

**Q.** With CC(=O)CCC(C)=O as the compound, how does the outcome read?
**A.** inactive

**Q.** With CCC(COC(=O)c1cc(OC)c(OC)c(OC)c1)(c1ccccc1)N(C)C (stereo not given) as the compound, how does the outcome read?
**A.** inactive

**Q.** For CCOS(C)(=O)=O, which outcome is on record?
**A.** inactive

**Q.** COC1=CC(=O)O[C@@H](CCc2ccccc2)C1 was tested. Which outcome did it give?
**A.** inactive

**Q.** Which outcome does the source give for O=C1NCN(c2ccccc2)C12CCN(CCCOc1ccc(F)cc1)CC2 here?
**A.** inactive

**Q.** O=C(O)COc1ccc(Cl)cc1 was tested. Which outcome did it give?
**A.** inactive

**Q.** For CCC(Cl)CCl (stereo not given), which outcome is on record?
**A.** inactive

**Q.** CCCCC(CC)COP(=O)(Oc1ccccc1)Oc1ccccc1 (stereo not given) was tested. Which outcome did it give?
**A.** inactive

**Q.** For C[C@]12CC[C@H]3[C@@H](CCC4=CC(=O)CC[C@@H]43)[C@@H]1CC[C@@H]2OC(=O)CCC1CCCCC1, which outcome is on record?
**A.** inactive

**Q.** For COC(=O)C(C)N(C(=O)Cc1ccccc1)c1c(C)cccc1C (stereo not given), which outcome is on record?
**A.** inactive

**Q.** II was tested. Which outcome did it give?
**A.** inactive

**Q.** Which outcome does the source give for Cc1ccc2ccccc2c1 here?
**A.** inactive
